Assay results from the supplement of paper PMC10338343.
± gives the standard deviation.

Legend:
[1] = tested on: MILI (PIWIL2) piRISC loaded with piRNA #1 (26 nt); test: pre-steady-state target cleavage rate (min^-1); guide: piRNA #1 5'p-UGAGGUAGUAGGUUGUAUAGUAUCCA; higher = faster piRNA-guided slicing of the target; conditions: auxiliary factor: 500 nM mouse GTSF1;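 also: 1 nM active piRISC with 0.1 nM target library at 33 °C single turnover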
How it was run: (§1)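 In this Cleave-'n-Seq assay, uncleaved targets were sequenced and normalised to depth and to weakly complementary targets. They came from a transcribed, DNA-blocked target RNA library […] mixed with 1 nM active affinity-purified piRISC carrying one synthetic guide, with or without 500 nM GTSF1 partner protein, in HEPES–potassium acetate buffer at 33 °C for 0–8 or 0–960 min. After three trials were pooled and k3 was capped at 0.0001 min^-1, the pre-steady-state cleavage rate was obtained from a burst-and-steady-state fit.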

[2] = tested on: EfPiwi piRISC loaded with piRNA #1 (26 nt); test: pre-steady-state target cleavage rate (min^-1); auxiliary factor: 500 nM Ephydatia muelleri Gtsf1; guide: piRNA #1 5'p-UGAGGUAGUAGGUUGUAUAGUAUCCA; MIWI and MILI are mouse PIWI proteins and EfPiwi is from a freshwater sponge; tags in brackets are library labels; higher = faster piRNA-guided slicing of the target
How it was run: as §1

Sequence	pre-steady-state target cleavage rate [1]	pre-steady-state target cleavage rate [2]
GGAGACCAUACUAUAACAACCUACUACCUCA	0.133 ± 0.012	0.00662 ± 0.0038
GGAGAGGAUAGUUUACAACCUACUACCUCA	0.0583 ± 0.0089	0.0061 ± 0.0039
GGAGACCAUACUAUACAAGGUACUACCUCA	0.0713 ± 0.0087	0.00335 ± 0.0029
GGAGACGAUACUAUACAACCCACUACCUCA	0.0178 ± 0.0039	0.00638 ± 0.0022
GGAGACCUAUGAUUACAACCUACUACCUCU [g2:g17:cont:t1U]	0.00674 ± 0.0025	0.732 ± 0.29
GGAGACGUUACUAUACAACCAACUACCUCA	0.0041 ± 0.002	0.00407 ± 0.0025
GGAGACCAUACUAUACAACCCACUACCUCA	0.0223 ± 0.0041	0.0058 ± 0.0024
GGAGACCUUACUAUACAGCCUACUACCUCA	0.116 ± 0.012	0.068 ± 0.028
GGAGACCUUACUAUCCAACCUACUACCUCA	0.17 ± 0.018	0.0791 ± 0.034
GGAGACGAUACUAUACAUCCUACUACCUCA	0.289 ± 0.024	0.00772 ± 0.0032
GGAGUGGAUACUUUACAUCCUACUACCUCA	0.253 ± 0.012	0.0043 ± 0.0029
GGAGACCAUACUCUACAACCUACUACCUCA	0.161 ± 0.018	0.00922 ± 0.0037
GGAGACGAUACUAUACAAGCUACAACCUCA	0.211 ± 0.018	0.00442 ± 0.0022
GGAGACCUAUCUAUACAACCUACUACCUCC [g2:g20:cont:t1C]	0.106 ± 0.011	0.0049 ± 0.0034
GGAGACCAUACUAUACAACCUACUACUCUCA	0.331 ± 0.028	0.00773 ± 0.0036
GGAGACGAUACUAUACAACGUAGUACCUCA	0.00546 ± 0.0032	0.00274 ± 0.0012
GGAGACGAUACUUAACAACCUACUACCUCA	0.134 ± 0.013	0.00683 ± 0.0038
GGAGUGGUACUAUACAACCUACUACCUCA	0.148 ± 0.0098	0.00812 ± 0.0044
GGAGUGGAUACUAUUCAACCUACUACCUCA	0.179 ± 0.0081	0.0119 ± 0.0052
GGAGACCAUACUAUAGAACCUACUACCUCA	0.116 ± 0.016	0.00367 ± 0.0017
GGAGACCUAACUAUACAACCUACUACCUCCA	0.123 ± 0.021	0.015 ± 0.0066
GGAGACGUAACUAUACAACCUACUACCUCA	0.166 ± 0.018	0.0248 ± 0.0098
GGAGACGAAACUAUUCAACCUACUACCUCA	0.198 ± 0.021	0.00439 ± 0.0036
GGAGACCAUACUAUACAUCCUACUUCCUCA	0.176 ± 0.03	0.00272 ± 0.0026
GGAGACGAUACUAUACAACCUACUACCCCA	0.144 ± 0.025	0.00536 ± 0.0014

Sequence	pre-steady-state target cleavage rate [1]	pre-steady-state target cleavage rate [2]
GGAGACCAAACUAUACAACCUACUACCACA	0.118 ± 0.028	0.00528 ± 0.0044
GGAGUGGAUACUAUACAACCUACAACCUCA	0.0801 ± 0.011	0.00468 ± 0.0018
GGAGAGGAUACAAUACAACCAACUACCUCA	0.00985 ± 0.0026	0.00366 ± 0.0019
GGAGACCAUCCUAUACAACCUACUACCUCA	0.16 ± 0.03	0.01 ± 0.006
GGAGAGCAUACAAUACAACCUACUACCUCA	0.206 ± 0.017	0.00861 ± 0.0046
GGAGACGAAUACUAUACAACCUACUACCUCA	0.178 ± 0.015	0.0529 ± 0.018
GGAGUGGAUACUAUACAUCCUUCUACCUCA	0.0293 ± 0.0033	0.00476 ± 0.0022
GGAGAGGAUACUAAACUACCUACUACCUCA	0.167 ± 0.011	0.00323 ± 0.003
GGAGACCAAACAAUACAACCUACUACCUCA	0.0678 ± 0.024	0.00594 ± 0.0054
GGAGACGAUACAAUACAACCUACUACCUCA	0.158 ± 0.012	0.0117 ± 0.0044
GGAGAGGAUACUAUACAACCUACUAACUCA	0.0462 ± 0.014	0.00561 ± 0.0029
GGAGAGGAUACUAUACAACCUACUACCUCCA	0.152 ± 0.011	0.142 ± 0.054
GGAGACGAGACUAUACAACCUACUACCUCA	0.214 ± 0.034	0.0942 ± 0.032
GGAGACGAAACUAUACAACCUAGUACCUCA	0.0663 ± 0.021	0.0035 ± 0.0025
GGAGAGGAAACUAUACAACCUACAACCUCA	0.122 ± 0.03	0.00279 ± 0.0019
GGAGACCAUACUAUACAAUCUACUACCUCA	0.146 ± 0.013	0.00847 ± 0.004
GGAGUGGCUACUAUACAACCUACUACCUCA	0.19 ± 0.012	0.0198 ± 0.0079
GGAGACCUAUCUAUACAACCUACUACCUGA	0.074 ± 0.011	0.00569 ± 0.0033
GGAGACCUAACUAUACAACCUACCACCUCA	0.0488 ± 0.014	0.00588 ± 0.0042
GGAGAGGAUACUAUUCAACCUACUACCUGA	0.0595 ± 0.0098	0.00319 ± 0.0018
GGAGACCUUACUAUACAACCUACUACCGUCA	0.132 ± 0.02	0.0112 ± 0.0047
GGAGAGGAUACUAUACAACCUACUACCGCA	0.0764 ± 0.015	0.00593 ± 0.0021
GGAGUGGAUACUAUACAACCUACUACCUCU [g2:g26:cont:t1U]	0.231 ± 0.019	1.05 ± 0.27
GGAGUGGAUACUAUACGACCUACUACCUCA	0.135 ± 0.0095	0.0922 ± 0.036
GGAGUGGAUACUAUACAAGCUACUACCACA	0.133 ± 0.012	0.0039 ± 0.0017

Sequence	pre-steady-state target cleavage rate [1]	pre-steady-state target cleavage rate [2]
GGAGUGGAUACUAUAGAACCUACAACCUCA	0.0134 ± 0.0034	0.00234 ± 0.0015
GGAGACCUUACUAAUACAACCUACUACCUCA	0.0928 ± 0.01	0.074 ± 0.027
GGAGACGAUACUAUACAACCUACUUCCUGA	0.00812 ± 0.005	0.00342 ± 0.002
GGAGAGGAUACUAUACAUCGUACUACCUCA	0.0374 ± 0.0069	0.00364 ± 0.0019
GGAGAGGAAACAAUACAACCUACUACCUCA	0.186 ± 0.018	0.00675 ± 0.004
GGAGAGGAUAGUAUACAACCUACUACCACA	0.0774 ± 0.011	0.00287 ± 0.002
GGAGACGAUACUAUACAACCUACUACCUGA	0.132 ± 0.02	0.0064 ± 0.002
GGAGUGGAUACAAUACUACCUACUACCUCA	0.16 ± 0.013	0.00316 ± 0.0019
GGAGAGGAAACUAUACAUCCUACUACCUCA	0.302 ± 0.029	0.00711 ± 0.0026
GGAGUGGUUACUAUACAACCUACUAGCUCA	0.0259 ± 0.0059	0.00221 ± 0.001
GGAGACCAUACUAUACUACCUACUACCUCA	0.158 ± 0.017	0.00859 ± 0.0036
GGAGUGGUUACUUUACAACCUACUACCUCA	0.162 ± 0.0089	0.00342 ± 0.0031
GGAGAGGAUACUAAACAACCUACUAGCUCA	0.0547 ± 0.012	0.00242 ± 0.0017
GGAGACGAAUGUAUACAACCUACUACCUCA	0.124 ± 0.011	0.00736 ± 0.0043
GGAGAGCAUACUAUACAACCUAGUACCUCA	0.0618 ± 0.013	0.00276 ± 0.0014
GGAGACCAUACUAUACAACCUACUACUCA	0.204 ± 0.026	0.00387 ± 0.0024
GGAGACGUUACUAUACAACGUACUACCUCA	0.0206 ± 0.0027	0.00362 ± 0.0014
GGAGUGGAUACUAUACAACCUUCUACCUCA	0.00895 ± 0.002	0.0116 ± 0.0048
GGAGAGCAUACUUUACAACCUACUACCUCA	0.138 ± 0.01	0.0083 ± 0.0045
GGAGACGAAAGUAUACAACCUACUACCUCA	0.108 ± 0.01	0.0104 ± 0.0056
GGAGUGGAUACUAUAGAAGCUACUACCUCA	0.19 ± 0.011	0.00277 ± 0.0019
GGAGUGGAUACUAUACAACCUACCUACCUCA	0.128 ± 0.0098	0.00423 ± 0.0017
GGAGACCUAUGAUAACAACCUACUACGCUCA	0.00466 ± 0.0023	< 0.0001
GGAGACCUAACUAUACAACCUACUACCCCA	0.195 ± 0.058	0.00474 ± 0.0039
GGAGACCUAACUGAUACAACCUACUACCUCA	0.183 ± 0.045	0.00745 ± 0.0044

Sequence	pre-steady-state target cleavage rate [1]	pre-steady-state target cleavage rate [2]
GGAGACGAUACUAAACAACCUACUACGUCA	0.0907 ± 0.012	0.00304 ± 0.003
GGAGUGGAUACUAUACAACUUACUACCUCA	0.0246 ± 0.0024	0.01 ± 0.0049
GGAGUGGAUACUAUACAACCUACUUACCUCA	0.133 ± 0.011	0.00852 ± 0.0034
GGAGACCUAACUAUACAACCUAUUACCUCA	0.0965 ± 0.018	0.00738 ± 0.0043
GGAGAGGAUACUAUACAACCUACUACGUGA	0.0154 ± 0.004	0.00416 ± 0.0019
GGAGUGGAUACUAUACAUCCUACUACCACA	0.108 ± 0.014	0.00415 ± 0.0017
GGAGACGAUACGAUACAACCUACUACCUCA	0.193 ± 0.018	0.049 ± 0.019
GGAGAGGAUACUAUCAACCUACUACCUCA	0.154 ± 0.01	0.0088 ± 0.0053
GGAGACCUUACAUAUACAACCUACUACCUCA	0.0595 ± 0.012	0.00546 ± 0.0041
GGAGACCUAUGUAUUCAACCUACUACCACA	0.0995 ± 0.016	< 0.0001
GGAGACCAUAGUAUACAACCUACUACCUCA	0.118 ± 0.012	0.022 ± 0.0084
GGAGAGCAUUCUAUACAACCUACUACCUCA	0.156 ± 0.013	0.0192 ± 0.01
GGAGUGGAUACUAUACAACCUACUACCUCG [g2:g26:cont:t1G]	0.164 ± 0.011	0.0718 ± 0.025
GGAGAGUAUACUAUACAACCUACUACCUCA	0.184 ± 0.011	0.0182 ± 0.0087
GGAGACCUAUGAUAUGUACCUACAUGGAGA [g8:g13:cont:t1A]	< 0.0001	< 0.0001
GGAGACCAUACUAUACAACCUAGAUCCUCA	0.0232 ± 0.0082	0.00423 ± 0.0039
GGAGUCGAUACAAUACAACCUACUACCUCA	0.177 ± 0.012	0.00908 ± 0.0047
GGAGUGGAUACUAUACAACCUACUAACUCA	0.018 ± 0.005	0.00991 ± 0.0043
GGAGACCUAUGAUAUGAACCUACUACCCCA	< 0.0001	< 0.0001
GGAGUGGAUACUAUACAACCUUCAACCUCA	0.00344 ± 0.0019	0.00298 ± 0.0018
GGAGACGAUACUAUACUACCUACUACCUGA	0.167 ± 0.021	0.00446 ± 0.0021
GGAGUGGAUACUAUACAAGCUACUACCUCA	0.233 ± 0.013	0.008 ± 0.0032
GGAGACCUAUCUAUACAUCCUAGUACCUCA	0.0489 ± 0.012	0.00398 ± 0.0038
GGAGAGGAUACUAAACAACCUACUACCACA	0.108 ± 0.011	0.00277 ± 0.002
GGAGAGGAAACUAUACAACGUACUACCUCA	0.0138 ± 0.0051	0.00339 ± 0.0016
